These results are taken from PubChem BioAssay.

Active and inactive are the calls of the source. Unless noted, no rule for the calls is given here.

In experiment [1] the test system is XIP peptide (Xip251-270) binding. Briefly: XIP fragment 251-270 binding compounds – biochemical, small-molecule microarray, fluorescence 635/667 nm, 0.1 µg/mL protein, primary screen (AID 1182). Conditions: fluorescent protein binding, 635 nm, higher = more signal, called active from +8 up or from −8 down.
For the next experiment, the system named is XIP peptide (Xip251-270). Briefly: compounds binding XIP fragment 251-270 – biochemical, small-molecule microarray, fluorescence 635/667 nm, 0.5 µg/mL protein, primary screen (AID 1183). To be noted: fluorescence 635 nm, higher = more signal.
The nature of experiment [2]: blood-stage malaria parasite viability loss – strain 3D7, DAPI fluorescence, 100 nL, primary screen (AID 1184).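 Also: parasites grown inside human red blood cells in medium with human serum.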 Conditions: P. falciparum 3D7 growth, 3 d, higher = more signal.
Experiment [3] has as its target Homeobox protein Hox-A13 (Mus musculus) (UniProt Q62424). Nature of the experiment: disruptors of Hoxa13 oligonucleotide interaction – biochemical, fluorescence polarization, labeled oligonucleotide, primary screen (AID 1185). Conditions: Hoxa13:DNA binding, 15 min, higher = more signal, called active from +8 up or from −8 down.
Experiment [4] is described as follows: blockers of DNA damage checkpoint Chk1 activation – imaging, HeLa, hydroxyurea, phospho-Chk1 antibody, percent positive cells, primary screen (AID 1186). To be noted: hydroxyurea-induced phospho-Chk1 immunofluorescence imaging, higher = more signal.
A short description of experiment [5]: blockers of DNA damage checkpoint Chk1 activation – imaging, HeLa, hydroxyurea, phospho-Chk1 nuclear intensity, primary screen (AID 1187). Conditions: hydroxyurea-induced phospho-Chk1 immunofluorescence imaging, higher = more signal.

Chain of Homeobox protein Hox-A13 (Mus musculus) (Q62424 whole entry, looked up): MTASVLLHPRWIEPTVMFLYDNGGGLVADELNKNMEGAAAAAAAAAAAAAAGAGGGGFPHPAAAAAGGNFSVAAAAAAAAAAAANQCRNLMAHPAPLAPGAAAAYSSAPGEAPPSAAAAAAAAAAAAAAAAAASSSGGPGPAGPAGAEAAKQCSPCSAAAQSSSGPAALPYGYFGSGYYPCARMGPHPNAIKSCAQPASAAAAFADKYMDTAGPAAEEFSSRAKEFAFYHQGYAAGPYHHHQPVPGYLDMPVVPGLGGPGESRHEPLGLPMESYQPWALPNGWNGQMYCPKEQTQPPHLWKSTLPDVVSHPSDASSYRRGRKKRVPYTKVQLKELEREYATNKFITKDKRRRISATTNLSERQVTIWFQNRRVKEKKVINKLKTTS

On to `COc1ccc(C#Cc2ccc3c(c2)[C@]2(C(=O)N3)[C@H](C(=O)Nc3nc4ccccc4s3)[C@H]3C(=O)O[C@H](c4ccccc4)[C@H](c4ccccc4)N3[C@@H]2c2ccc(O)cc2)cc1`, for which the composite z-score in experiment [1] is 0.0642 (inactive); in the experiment on XIP peptide (Xip251-270), 0.73. The z-score in experiment [2] is -0.435; in experiment [3], -0.717 (inactive); in experiment [4], -0.0599 (inactive); in experiment [5], -0.17 (inactive).

In the case of `[N-]=[N+]=Nc1ccccc1[C@H]1OC(c2ccc(OCCCO)cc2)=N[C@@]1(CCS(=O)(=O)c1ccccc1)C(=O)NCC(O)CO` (some centres not stated), the values for the composite z-score (in experiment [1]; in the experiment on XIP peptide (Xip251-270)) were -0.193 (inactive) and 0.557, respectively. Also, the z-score was -1.81 in experiment [2], -4.65 (inactive) in experiment [3], -0.0536 (inactive) in experiment [4] and -0.22 (inactive) in experiment [5].

With `CC(C)C[C@@H]1NC(=O)[C@@H]2C[C@H](C(=O)O)[C@H](c3cccc(OCCO)c3)N2C1=O`, the composite z-score in experiment [1] was 1.04 (inactive); in the experiment on XIP peptide (Xip251-270), 0.708. Moreover, the z-score in experiment [2] was -0.222; in experiment [3], -2.76 (inactive); in experiment [4], 0.0342 (inactive); in experiment [5], 0.153 (inactive).

Consider `CN(C)C(=O)[C@]1(Cc2ccccc2N=[N+]=[N-])N=C(c2ccc(OCCCO)cc2)O[C@@H]1c1ccccc1N=[N+]=[N-]`, for which the composite z-score in experiment [1] is 1.31 (inactive); in the experiment on XIP peptide (Xip251-270) it was 0.799. The z-score in experiment [2] is -2.22; in experiment [3], -3.63 (inactive); in experiment [4] it was -1.13 (inactive); in experiment [5], -1.55 (inactive).

Turning to `C=CC(=C)[C@H]1Oc2ccccc2S(=O)(=O)N2CCC[C@@H]12`, the values for the composite z-score (in experiment [1]; with XIP peptide (Xip251-270)) were 0.323 (inactive) and -0.253, respectively. The z-score in experiment [2] was -0.0753; in experiment [3], -1.9 (inactive); in experiment [4] it was 0.142 (inactive); in experiment [5] it was 0.342 (inactive).

Turning to `CCOC(=O)C1=CC[C@@H](c2ccccc2)N(S(=O)(=O)c2ccc(C)cc2)[C@H]1c1ccccc1C`, the composite z-score in experiment [1] is -0.164 (inactive); in the experiment with XIP peptide (Xip251-270) it was 0.291. Further, the z-score in experiment [2] was -1.71; in experiment [3] it was -0.813 (inactive); in experiment [4], 0.023 (inactive); in experiment [5], 0.112 (inactive).

On to `Cc1ccc(S[C@]2(C(=O)NCCCN(C)C)CC(=O)N(Cc3cc(C(F)(F)F)cc(C(F)(F)F)c3)[C@@H]2c2ccc(CO)cc2)cc1`, for which the composite z-score is -0.497 (inactive) in experiment [1] and -0.583 in the experiment on XIP peptide (Xip251-270). Besides, the z-score in experiment [2] is 0.798; in experiment [3], -2.68 (inactive); in experiment [4], 0.112 (inactive); in experiment [5] it was -0.331 (inactive).

For `CC(=O)NCCCC[C@@H]1NC(=O)[C@H]2C[C@@H](C(=O)NCCCCCCNC(=O)CS)[C@@H](c3ccc(O)cc3)N2C1=O`, the composite z-score was 0.957 (inactive) in experiment [1] and 0.818 with XIP peptide (Xip251-270). Moreover, the z-score is -1.26 in experiment [2], -4.69 (inactive) in experiment [3], 0.307 (inactive) in experiment [4] and 0.663 (inactive) in experiment [5].

`COC(=O)[C@@]1(Cc2ccc(OC)cc2)[C@H]2c3cc(C(=O)N(C)C)n(CCc4ccccn4)c3C[C@H]2CN1C(=O)c1ccccc1`: the composite z-score was -0.312 (inactive) in experiment [1] and -0.7 in the experiment with XIP peptide (Xip251-270). In addition, the z-score in experiment [2] is -1.52; in experiment [3], -2.39 (inactive); in experiment [4] it was 0.808 (inactive); in experiment [5], 0.0643 (inactive).

`COC(=O)[C@@]1(Cc2ccc(F)cc2)[C@H]2c3cc(C(=O)N(C)C)n(Cc4cc(F)c(F)c(F)c4)c3C[C@H]2CN1C(=O)c1ccccc1`: the figures for the composite z-score (in experiment [1]; with XIP peptide (Xip251-270)) were 0.0639 (inactive) and 0.626, respectively. The z-score in experiment [2] was -1.66; in experiment [3] it was -3.48 (inactive); in experiment [4] it was 0.0893 (inactive); in experiment [5] it was 0.175 (inactive).

For the compound `O=C(c1ccccc1)N1Cc2ccccc2C[C@@]2(COC(c3ccc(OCCCO)cc3)=N2)C1=O`, the figures for the composite z-score (in experiment [1]; in the experiment on XIP peptide (Xip251-270)) were 1.45 (inactive) and 0.751, respectively. Further, the z-score was -2.26 in experiment [2], -4.77 (inactive) in experiment [3], -0.221 (inactive) in experiment [4] and 0.159 (inactive) in experiment [5].

With `O=C(OCc1ccccc1)C1=CCC2c3[nH]c4ccccc4c3C(=O)C1N2S(=O)(=O)c1ccccc1[N+](=O)[O-]` (configuration not stated), the figures for the composite z-score (in experiment [1]; in the experiment with XIP peptide (Xip251-270)) were -0.0884 (inactive) and -0.0191, respectively. Besides, the z-score in experiment [2] is -1.07; in experiment [3] it was -1.47 (inactive); in experiment [4] it was -0.824 (inactive); in experiment [5] it was -1.44 (inactive).

`CC(C)C(=C=CC[C@@H](O)c1ccc(OCCO)cc1)C[C@@H](O)COCc1ccccc1`: the composite z-score in experiment [1] was 0.372 (inactive); in the experiment with XIP peptide (Xip251-270), 0.195. For the same compound, the z-score in experiment [2] is -2.45; in experiment [3], -3.75 (inactive); in experiment [4] it was -1.27 (inactive); in experiment [5] it was -0.437 (inactive).

For the compound `CC1(C)[C@@H]2CC(C(O)C3C=CC4C(=O)N(Cc5ccccc5)C(=O)C4N3n3cnnc3)=C[C@H]1C2` (some centres not stated), the composite z-score in experiment [1] was 0.902 (inactive); in the experiment on XIP peptide (Xip251-270), -0.0686. In addition, the z-score in experiment [2] is -0.101; in experiment [3], -3.19 (inactive); in experiment [4] it was 0.338 (inactive); in experiment [5], -0.115 (inactive).

Consider `O=C1C[C@]2(c3ccc([N+](=O)[O-])cc3)C(=O)N(CC(F)(F)F)c3cc(CO)ccc3[C@H]2N1C1CCCCC1`, for which the figures for the composite z-score (in experiment [1]; in the experiment on XIP peptide (Xip251-270)) were -0.0975 (inactive) and 0.0582, respectively. Moreover, the z-score in experiment [2] is -0.762; in experiment [3], -1.39 (inactive); in experiment [4], -0.219 (inactive); in experiment [5], -0.125 (inactive).

Consider `C[C@H]1C2[C@H](Cc3ccccc3)NC(=O)[C@]23C(=O)N[C@H](Cc2ccccc2)C(=O)N2CCC[C@H]2C(=O)NC/C=C\C/C=C/C3[C@@H]2O[C@]12C` (some centres not stated), for which the results for the composite z-score (in experiment [1]; in the experiment with XIP peptide (Xip251-270)) were 0.297 (inactive) and 0.192, respectively. In addition, the z-score was -0.227 in experiment [2], -6.27 (inactive) in experiment [3], -0.291 (inactive) in experiment [4] and -0.104 (inactive) in experiment [5].

As to `CN(C)CCCCCCNC(=O)[C@@H]1C[C@@H]2C(=O)N[C@@H](Cc3ccccc3)C(=O)N2[C@@H]1c1ccc(O)cc1`, the composite z-score was 0.594 (inactive) in experiment [1] and 0.887 with XIP peptide (Xip251-270). Moreover, the z-score was -1.19 in experiment [2], -2.65 (inactive) in experiment [3], -0.165 (inactive) in experiment [4] and 0.272 (inactive) in experiment [5].
